# According to PubChem BioAssay (NCATS):
# The source made the active and inactive calls. The rule behind the calls is not given here.
# System: HIV-1 nucleocapsid protein NCp7 (binding to TG oligonucleotide)
# Assay: HIV Nucleocapsid (AID 346);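 note: potency is for inhibitors that block NC binding and lower polarization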
# Conditions: HIV-1 NC / fluorescein-TGTGTGTG probe, fluorescence polarization
# Method in brief: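 Inhibition of nucleocapsid binding to single-stranded 5'-TGTGTGTG probe (10 nM) was measured by fluorescence polarization after 1 hr at room temperature with 100 nM protein under high-salt, zinc-containing, reducing conditions.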
# Potency is the fitted concentration of half-maximal effect.
row,Compound,Potency
1,O=S(=O)(c1ccccc1)N1CCC2(CCCN(c3ccccc3)C2)CC1,> 20 µM (inactive)
2,CCNc1ncc2ncc(=O)n(CCc3ccccc3)c2n1,> 20 µM (inactive)
3,COc1ccc(Oc2ncc3nc(CCc4ccccc4)c(=O)n(C)c3n2)cc1,> 20 µM (inactive)
4,COc1cccc(Cn2c(=O)cnc3cnc(OCc4ccccc4)nc32)c1,> 20 µM (inactive)
5,COc1ccc2[nH]cc(CCNc3cc(-c4ccccc4C(F)(F)F)ncn3)c2c1,> 20 µM (inactive)
6,FC(F)(F)c1cc(CN2CCCC3(CCNCC3)C2)cc(C(F)(F)F)c1,> 20 µM (inactive)
7,CN(C)c1ccc(-c2cncnc2NCc2ccccc2)cc1,> 20 µM (inactive)
8,COc1ccccc1CNc1nc(-c2ccccc2OC)nc2ccccc12,> 20 µM (inactive)
9,COc1ccccc1-c1cncnc1-n1ccnc1,> 20 µM (inactive)
10,N#Cc1ccc(CN2CCCC3(CCN(C(=O)c4cnccn4)CC3)C2)cc1,> 20 µM (inactive)
11,COCCn1c(=O)c(-c2ccc(F)cc2)nc2cnc(N(C)C)nc21,> 20 µM (inactive)
12,COc1ncc2nc(-c3cn(C)c4ccccc34)c(=O)n(C[C@H]3CCCO3)c2n1,> 20 µM (inactive)
13,Cc1noc(C)c1C(=O)N1CCC2(CC1)CN(Cc1cc(C(F)(F)F)cc(C(F)(F)F)c1)C2,> 20 µM (inactive)
14,N#Cc1ccc(CN2CC[C@@]3(CCCN(C(=O)c4ccco4)C3)C2)cc1,> 20 µM (inactive)
15,CS(=O)(=O)Nc1cccc(-c2nc(NCCN3CCOCC3)c3ccccc3n2)c1,> 20 µM (inactive)
16,O=C(Nc1ccccc1)N1CC2(CCN(C(=O)c3ccncc3)CC2)C1,> 20 µM (inactive)
17,Cc1ccccc1-c1nc(N2CCOCC2)c2ccccc2n1,> 20 µM (inactive)
18,O=C(c1ccncc1)N1CCC2(CCCN(c3cccc(-c4ccccc4)c3)C2)CC1,> 20 µM (inactive)
19,COCCn1c(=O)c(-c2ccccc2)nc2cnc(N(C)C)nc21,> 20 µM (inactive)
20,c1ccc(-c2cccc(N3CCCC4(CCNCC4)C3)c2)cc1,> 20 µM (inactive)

row,Compound,Potency
1,COCC(=O)N1CCC2(CC1)CN(c1ccccc1)C2,> 20 µM (inactive)
2,COc1ccccc1CNc1ccnc(-c2c(C)noc2C)n1,> 20 µM (inactive)
3,COc1cccc(Cn2c(=O)c(-c3ccc(Cl)cc3)nc3cnc(OC)nc32)c1,> 20 µM (inactive)
4,CCNc1ncc2nc(-c3cccc(C#N)c3)c(=O)n(C)c2n1,> 20 µM (inactive)
5,CC(C)NC(=O)N1CC2(CCN(C(=O)c3cc(C(F)(F)F)cc(C(F)(F)F)c3)CC2)C1,> 20 µM (inactive)
6,CS(=O)(=O)N1CCC2(CC1)CN(C(=O)Nc1ccccc1)C2,> 20 µM (inactive)
7,COc1cccc(Cn2c(=O)cnc3cnc(Nc4ccccc4)nc32)c1,4.95 µM (active)
8,COc1ccccc1-c1cc(N(C)Cc2ccco2)ncn1,> 20 µM (inactive)
9,Cc1noc(C)c1C(=O)N1CCC[C@@]2(CCN(C(c3ccccc3)c3ccccc3)C2)C1,> 4 µM (inactive)
10,COc1cccc(-c2cncnc2Nc2ccc(F)cc2)c1,> 20 µM (inactive)
11,O=c1c(-c2ccc(F)c(F)c2)nc2cncnc2n1-c1ccccc1,> 20 µM (inactive)
12,CNc1nc(-c2ccccc2C(F)(F)F)nc2ccccc12,> 20 µM (inactive)
13,FC(F)(F)c1ccccc1-c1nc(NCc2cccnc2)c2ccccc2n1,> 20 µM (inactive)
14,CN(C)Cc1ccccc1-c1cncnc1Nc1ccccc1,> 20 µM (inactive)
15,CCNc1ncc2nc(-c3cn(C)c4ccccc34)c(=O)n(Cc3cccc(OC)c3)c2n1,> 20 µM (inactive)
16,COc1ccccc1-c1nc(NCc2cccs2)c2ccccc2n1,> 20 µM (inactive)
17,COc1ccc2[nH]cc(CCNc3ccnc(-c4ccccc4C(F)(F)F)n3)c2c1,> 20 µM (inactive)
18,O=c1c(-c2cc(F)cc(F)c2)nc2cnc(N3CCOCC3)nc2n1-c1ccccc1,> 4 µM (inactive)
19,CCNc1ncc2ncc(=O)n(C)c2n1,> 20 µM (inactive)
20,COCC(=O)N1CCC[C@@]2(CCN(c3ccccc3)C2)C1,> 20 µM (inactive)
